Measurements published in PubChem BioAssay.

Test: compound effects on multiple myeloma cell viability – MM1S, calcein-AM fluorescence, 48 h, basal, profiling panel (AID 1165); also: test concentration not given here
Conditions: higher = more signal
In the case of `COCCOC(=O)N1C(=O)[C@@]2(c3cc(C#CC4(O)CCCCCC4)ccc31)[C@H](C(=O)N1CCN(c3ncccn3)CC1)[C@H]1C(=O)O[C@H](c3ccccc3)[C@H](c3ccccc3)N1[C@@H]2c1ccc(OCCO)cc1`, the z-score was 0.0759.
With `CS(=O)(=O)CCOC(=O)C1=CC(CCCO)=CC(c2cccs2)N(Cc2cccc(OC(F)(F)F)c2)C=C1C(=O)OCCS(C)(=O)=O` (stereo unspecified) the z-score was -3.28.
With `N#Cc1ccc(NN2C(C(O)c3cc(C(F)(F)F)cc(C(F)(F)F)c3)C=CC3C(=O)N(c4ccccc4)C(=O)C32)cc1` (stereo unspecified) the z-score was -1.45.
For `COC(=O)C1(C)C=C2C(=C(c3ccccc3)C(=O)C2C)CN1` (stereo unspecified), the z-score was -0.671.
With `COC(=O)CC=C[C@H](C)[C@@H](OCc1ccccc1Br)C(C)C` the z-score was 0.426.
For `CC(=O)OC[C@H]1O[C@H](CCON=C[C@@H](C)[C@H](OCc2ccccc2)C(C)C)C=C[C@@H]1OC(C)=O`, the z-score was -0.09.
`CC(CCN1CCCCc2nc(C)c(C)cc21)=NOC(C)CN1CCCCc2nc(C)c(C)cc21` (stereo unspecified) gave a z-score of -2.33.
With `CCN1C(=O)[C@H]2[C@H]3[C@H](O)[C@H](O)CC(=NOCc4ccccc4)[C@@H]3CC[C@H]2C1=O` the z-score was 0.565.
Compound `CC(=O)OC[C@H]1O[C@H](CCON=C(C)CCN2CCc3nc(-c4ccccc4)c(-c4ccccc4)cc3C2)C=C[C@@H]1OC(C)=O` has a z-score of -2.16.
Work on `CN(C)CCCNC(=O)[C@@H]1c2ccccc2C(=O)N(Cc2cc(F)cc(C(F)(F)F)c2)[C@H]1c1ccc(CO)cc1` yielded a z-score of 0.137.
`CC(CCC(=O)OC[C@H]1O[C@H](C#Cc2ccccc2)C=C[C@@H]1Oc1ccc(C)cc1)=NOC[C@@H](O)[C@H]1O[C@@H]2OC(C)(C)O[C@@H]2[C@H]1O` gave a z-score of -0.567.
Compound `CC(C)N1CC=CC23O[C@@H]4C=CCCOC(=O)C4[C@H]2C(=O)N(CCCCCCO)[C@@H]3C1=O` (stereo partly specified) has a z-score of 0.585.
`O=C1[C@H]2[C@H]3[C@H](O)[C@H](O)CC(=NOC[C@@H](O)COCc4ccco4)[C@H]3CC[C@H]2C(=O)N1C1CCCCC1` showed a z-score of 0.29.
Compound `CO[C@@H]1COC(=O)CCC[C@@H](C)[C@H](OC)COC(=O)CCC[C@H]1C` has a z-score of -0.197.
In the case of `O=C1NC(=O)C2C1C=CC(C(O)Cc1ccccc1)N2Nc1ccccn1` (stereo unspecified), the z-score was -0.171.
Work on `CC(C)(C)OC(=O)CC[C@]1(C(=O)NCc2ccccc2)N=C(c2ccc(OCCCO)cc2)O[C@H]1c1ccccc1` yielded a z-score of -1.99.
With `CC(C)(C)OC(=O)CC[C@]1(C(N)=O)COC(c2ccc(OCCCO)cc2)=N1` the z-score was 0.909.
Compound `CC(C)CON=C1C[C@@H](O)[C@@H](O)[C@@H]2[C@@H]3C(=O)N(Cc4ccccc4)C(=O)[C@@H]3CC[C@@H]12` has a z-score of 0.479.
Work on `C=CCOC(=O)[C@H]1[C@@H]2C(=O)O[C@@H](c3ccccc3)[C@@H](c3ccccc3)N2[C@@H](c2ccc(OCCOC(=O)[C@H]3C[C@H]4C(=O)N[C@@H](Cc5ccccc5)C(=O)N4[C@H]3c3ccc(O)cc3)cc2)[C@]12C(=O)Nc1ccccc12` yielded a z-score of 0.0505.
`O=C1[C@H]2[C@H]3[C@H](O)[C@H](O)CC(=NOCc4ccccc4)[C@H]3CC[C@H]2C(=O)N1c1ccc(F)cc1F` gave a z-score of 0.772.
Work on `COC(=O)C1=C(C)[C@@H](O)[C@@H](C)[C@H](c2c(OC)c(OC)c(C)c(OC)c2OC)O1` yielded a z-score of 0.631.
`COC(=O)[C@@]1(Cc2ccc(OC)cc2)[C@H]2c3cc(C(=O)N4CCCC4)n(Cc4cc(F)c(F)c(F)c4)c3C[C@H]2CN1C(=O)c1ccccc1` gave a z-score of -1.
`CC(CCC(=O)OC[C@H]1O[C@H](C#Cc2ccccc2)C=C[C@@H]1Oc1ccc(C)cc1)=NO[C@@H](C)c1cn([C@H](CO)Cc2ccccc2)nn1` gave a z-score of -0.622.
`CC(C)NC(=O)[C@@]1(c2ccc([N+](=O)[O-])cc2)CC(=O)N(CC23CC4CC(CC(C4)C2)C3)[C@@H]1c1ccc(CO)cc1I` gave a z-score of -3.8.
With `COC(=O)[C@H](C)NC(=O)CCC1CC(OC(=O)NCCc2ccc(F)cc2)CC2(CCCC(COC(=O)NCCc3ccc(Cl)cc3)O2)O1` (stereo partly specified) the z-score was -1.14.
`C=C(CCCC)C(=O)CC[C@@H](OC(C)=O)c1cccc(OCCO)c1` gave a z-score of -2.53.
For `CCOC(=O)[C@H](CC(C)C)NC(=O)CCC1CC(OC(=O)NCc2cccc3ccccc23)CC2(CCCC(COC(=O)NCCc3ccccc3OC)O2)O1` (stereo partly specified), the z-score was 0.0779.
With `CCCCCN1CC=CC23O[C@@H]4C=CCOC(=O)[C@@H]4[C@H]2C(=O)N(C(CO)C(C)C)[C@@H]3C1=O` (stereo partly specified) the z-score was 0.949.
`CCOC(=O)[C@H](CC(C)C)NC(=O)CCC1CC(OC(=O)NCc2cccc3ccccc23)CC2(CCCC(COC(=O)NCCN3CCOCC3)O2)O1` (stereo partly specified) showed a z-score of 0.109.
Work on `Cc1ccc(F)cc1S(=O)(=O)N[C@@H]1CCN(Cc2ccc(CC(C)C)cc2)C1` yielded a z-score of -3.34.
Work on `O=C1[C@H]2[C@H]3[C@H](O)[C@H](O)CC(=NOC[C@@H](O)COCc4ccco4)[C@@H]3CC[C@H]2C(=O)N1c1ccc(F)cc1F` yielded a z-score of 0.136.
Compound `CCCNC(=O)[C@@H]1c2ccccc2C(=O)N(c2ccc(C)cn2)[C@H]1c1ccc(CO)cc1` has a z-score of -0.336.
Work on `CC[C@@H](c1ccccc1)n1c(=O)n2n(c1=O)[C@H]1[C@H](O)[C@@H]3O[C@@H]3C(=NOCC=C(C)CCC=C(C)C)[C@H]1CC2` yielded a z-score of -3.08.
Work on `CC(C)[C@@H](OCc1ccccc1)[C@H](C)C=NO[C@H](C)c1cn([C@H](CO)Cc2ccccc2)nn1` yielded a z-score of -0.192.
In the case of `Cc1cc2c(c(=O)o1)[C@H](O)[C@H]1O[C@H]1C2=O`, the z-score was -3.45.
For `COCCCNC(=O)[C@]1(Cc2ccccc2)N=C(c2ccc(OCCCO)cc2)O[C@@H]1c1ccccc1`, the z-score was -2.27.
